The record followed here is PubChem BioAssay (NCI).

This is part of a sample that, as a whole, favours compounds with a hit. Of some 83,000 tested, about 20% had one in any assay.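 The test compound was applied at a single concentration to cells in 96-well plates for 48 hours, and percent growth was recorded.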 Unmarked numbers belong to inactive results. Calls of active or inactive are those of the source. The calls were made as follows: active = growth percent below 10; inactive = the rest.

Some test systems named below: T-47D breast; BT-549 breast; MDA-MB-435 melanoma; SW-620 colon; MCF7 breast; HCT-116 colon; HCC-2998 colon; KM12 colon.
Common to all, as to assay: NCI-60 one-dose screen, 48 h (100 = growth as untreated, 0 = no growth, -100 = all killed)
What all share (details): 10 µM unless noted

Regarding `CCN(CC)CCC(=O)Nc1ccc(Cn2nnc3c2C(=O)c2nnn(Cc4ccc(NC(=O)CCN(CC)CC)cc4)c2C3=O)cc1`, the growth in the experiment with T-47D breast is -58% (active); in the experiment on BT-549 breast it was -94.2% (active); in the experiment on MDA-MB-435 melanoma, -80.1% (active); with SW-620 colon, -9.46% (active); in the experiment with MCF7 breast, -60.2% (active); with HCT-116 colon, -87.9% (active). The growth in the experiment on HCC-2998 colon is -47.2% (active); with KM12 colon, -6.54% (active).

`C[C@@H]1CC[C@@H]2[C@@H]1[C@H](OC(=O)/C=C/c1ccccc1)[C@]1(c3ccccc3)C[C@@H](OC(=O)CO)[C@@]2(C)O1`: the growth with T-47D breast is 89.5%; in the experiment on BT-549 breast it was 17.1%; in the experiment on MDA-MB-435 melanoma, 99.2%; in the experiment with SW-620 colon it was 96.6%; with MCF7 breast it was 84.3%; with HCT-116 colon, 89.5%. The figures for the growth in the experiment on HCC-2998 colon and with KM12 colon were 99.4% and 96%, respectively.

Turning to `O=[N+]([O-])c1cccc(-c2nc3sccn3c2-c2ccnc(NCCCNS(=O)(=O)c3ccc(F)cc3)n2)c1`, the growth with T-47D breast is -12.1% (active); in the experiment on BT-549 breast, -12.1% (active); in the experiment with MDA-MB-435 melanoma it was 1.66% (active); in the experiment with SW-620 colon it was 18.3%; with MCF7 breast, -8.37% (active); with HCT-116 colon, 4.43% (active). In addition, the growth with HCC-2998 colon was 58.3%; in the experiment with KM12 colon it was 0.995% (active).

Turning to `O=C1OC2C(I)C3CC2C1C3c1ccccc1` (stereo not drawn), the growth is 95.2% with T-47D breast; 152% in the experiment with BT-549 breast; 131% with MDA-MB-435 melanoma; 96.1% with SW-620 colon; 109% in the experiment on MCF7 breast; 96.8% in the experiment with HCT-116 colon. Also, the growth in the experiment with HCC-2998 colon is 105%; in the experiment with KM12 colon it was 108%.

With `OCCNCCNc1c2ccccc2nc2ccccc12`, the growth was 39.6% with T-47D breast; 103% in the experiment with BT-549 breast; 89.4% in the experiment with MDA-MB-435 melanoma; 59.5% in the experiment on SW-620 colon; 23.4% in the experiment with MCF7 breast; 37.7% in the experiment with HCT-116 colon. Further, the growth in the experiment on HCC-2998 colon is 52.6%; in the experiment on KM12 colon, 55.6%.

In the case of `Cn1c2c(Cl)c(Cl)ccc2c2ccn3c(=O)c4ccccc4nc3c21`, the growth with T-47D breast was 85%; with BT-549 breast, 86.4%; with MDA-MB-435 melanoma it was 98.3%; in the experiment on SW-620 colon it was 99.1%; in the experiment with MCF7 breast it was 96.2%; in the experiment with HCT-116 colon, 90%. The growth with HCC-2998 colon was 100%; with KM12 colon, 103%.

For the compound `CCCCCC(=O)N(CCCC)CCCC`, the growth with T-47D breast was 109%; in the experiment with BT-549 breast, 102%; in the experiment on MDA-MB-435 melanoma, 89.4%; in the experiment with SW-620 colon, 117%; in the experiment with MCF7 breast, 123%; with HCT-116 colon, 108%. The growth in the experiment with HCC-2998 colon is 111%; with KM12 colon it was 109%.

As for `C=CC[N+]1(CCO)CCN=C1CCCCCCCCCCCCC` (stereo not drawn), the growth was -39.2% (active) with T-47D breast; -10.2% (active) in the experiment with BT-549 breast; -78.1% (active) in the experiment with MDA-MB-435 melanoma; -72.3% (active) with SW-620 colon; -72.3% (active) with MCF7 breast; -95.1% (active) in the experiment with HCT-116 colon. The growth with HCC-2998 colon was -91.1% (active); in the experiment with KM12 colon it was -83.2% (active).

Turning to `CCOC(=O)c1cnc2ccc(OC)cc2c1Nc1cccc(S(=O)(=O)NC)c1`, the growth with T-47D breast is 98%; in the experiment with BT-549 breast, 80.1%; in the experiment with MDA-MB-435 melanoma, 103%; with SW-620 colon, 113%; with MCF7 breast, 80.9%; with HCT-116 colon, 96.7%. The growth is 101% in the experiment with HCC-2998 colon and 96.1% in the experiment with KM12 colon.

Regarding `CCCCCC(=O)Oc1ccc(/C(=C(\C)c2ccccc2)c2ccc(OCCN(CC)CC)cc2)cc1`, the growth was 39% in the experiment with T-47D breast; 72.7% in the experiment with BT-549 breast; 70.3% with MDA-MB-435 melanoma; 70.8% in the experiment with SW-620 colon; 29.6% with MCF7 breast; 50.7% in the experiment with HCT-116 colon. The results for the growth in the experiment with HCC-2998 colon and in the experiment with KM12 colon were 88.1% and 62%, respectively.

Turning to `Nc1cc2nc3ccccc3sc-2cc1=O`, the growth is 71.1% with T-47D breast; 63.1% in the experiment on BT-549 breast; -68.2% (active) in the experiment on MDA-MB-435 melanoma; 84.7% in the experiment with SW-620 colon; 44.3% in the experiment on MCF7 breast; 72.7% in the experiment with HCT-116 colon. The growth was 100% in the experiment with HCC-2998 colon and 80.8% in the experiment on KM12 colon.

Regarding `COc1ccc(CN2C(=O)/C(=C\c3cc(OC)c(OC)c(OC)c3)c3cc(OC)ccc32)cc1`, the growth is -0.59% (active) in the experiment on T-47D breast; 27.1% in the experiment with BT-549 breast; -0.0336% (active) in the experiment on MDA-MB-435 melanoma; -64.1% (active) in the experiment with SW-620 colon; 7.67% (active) in the experiment on MCF7 breast; -79.6% (active) in the experiment with HCT-116 colon. The growth in the experiment with HCC-2998 colon is 74.1%; with KM12 colon, -86% (active).

As for `N=S(=O)(NC(=O)c1ccc(Cl)cc1Cl)c1ccc(Br)s1` (stereo not drawn), the growth in the experiment on T-47D breast is 103%; in the experiment with BT-549 breast, 99.5%; in the experiment on MDA-MB-435 melanoma it was 96.2%; in the experiment with SW-620 colon, 80.9%; in the experiment on MCF7 breast, 91.5%; in the experiment with HCT-116 colon, 80.6%. Moreover, the growth in the experiment on HCC-2998 colon is 102%; in the experiment with KM12 colon, 88.5%.

Turning to `O=C1c2cccnc2C(=O)c2c1c(C(=O)OCCN1CCCCC1)c1ccccn21`, the growth in the experiment on T-47D breast is 4.01% (active); with BT-549 breast, 20.1%; in the experiment on MDA-MB-435 melanoma, -5.97% (active); in the experiment on SW-620 colon, -13.6% (active); in the experiment with MCF7 breast, -43.3% (active); in the experiment with HCT-116 colon, -8.36% (active). Also, the growth with HCC-2998 colon was -46.6% (active); in the experiment on KM12 colon, 8.77% (active).

As to `COC1/C=C\OC2(C)Oc3c(C)c(O)c4c(O)c(c(CN(C)CCO)c(O)c4c3C2=O)NC(=O)/C(C)=C\C=C/C(C)C(O)C(C)C(O)C(C)C(OC(C)=O)C1C` (stereo not drawn), the growth is 89.3% in the experiment on T-47D breast; 105% in the experiment with BT-549 breast; 111% with MDA-MB-435 melanoma; 105% with SW-620 colon; 91.6% in the experiment on MCF7 breast; 107% in the experiment on HCT-116 colon. Moreover, the growth in the experiment with HCC-2998 colon was 121%; in the experiment on KM12 colon, 106%.

Regarding `CS(CCCCN=C=S)=NC(=O)c1c(F)c(F)c(F)c(F)c1F` (stereo not drawn), the growth was 19.1% in the experiment on T-47D breast; 95.7% with BT-549 breast; 70.8% in the experiment on MDA-MB-435 melanoma; 52.6% in the experiment on SW-620 colon; 22.8% with MCF7 breast; 54% with HCT-116 colon. Further, the growth in the experiment on HCC-2998 colon is 104%; in the experiment on KM12 colon, 55.8%.
